We go through 18 molecules from PubChem BioAssay.

Structures are written as SMILES. Values without a mark were called inactive. For part of these data: Measured potencies and affinities stand elsewhere. Activity calls are given as the source filed them. Unless noted, how the calls were made is not given here.

The nature of assay [1]: antimalarial activity against Dd2 strain (AID 2302;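 active means growth inhibition above 50% at the single 2 µM test dose, taken to imply half-maximal potency below 2 µM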;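 further: 0% = DMSO untreated growth and 100% = chloroquine plus artemisinin killed control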). Conditions: P. falciparum Dd2 in RBCs, LDH growth readout, 72 h; at 2 µM; hits give high values.
Assay [2] in a line: HepG2 cytotoxicity, primary screen, cytotoxicity control for P. falciparum antimalarial project, cell-based, ATP luminescence (AID 2303;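 active means inhibition above 50%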;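 further: 0% = DMSO wells and 100% = digitonin-killed cells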). Conditions: HepG2 viability, 24-48 h, at 10 µM, hits give high values.
The target of assay [3] is L-lactate dehydrogenase (Plasmodium falciparum (isolate CDC / Honduras)) (UniProt Q27743). In words: PfLDH activity inhibition – cell lysate, 3D7 strain, counter-screen for P. falciparum growth inhibition project (AID 2304).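 Further: 0% = vehicle and 100% = reference inhibitor.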 The settings on record: P. falciparum 3D7 crude extract, LDH APAD/NBT absorbance; at 2 µM; hits give high values. On the technique in general: A counterscreen serves to expose hits that act by an unwanted route or on another target.

Assay [4] can be described thus: inhibition of 3D7 malaria parasite growth – strain 3D7 (AID 2306).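 Further: 0% = DMSO wells and 100% = chloroquine plus artemisinin control wells.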 The settings on record: P. falciparum 3D7 erythrocytic growth, LDH absorbance, 72 h; at 2 µM; hits give high values.
For assay [5], the target named is Calcium-dependent protein kinase 1 (Plasmodium falciparum (isolate 3D7)) (UniProt P62344). In words: PfCDPK1 kinase inhibitors, biochemical, TCAMS library (AID 1159585; cut-off not given, nearly all actives have IC50 up to about 0.98 µM;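 further: inhibitors leave more ATP so luminescence rises with inhibition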). Conditions: recombinant PfCDPK1, Kinase-Glo ATP depletion luminescence. Background: Kinase-Glo reads ATP consumption through a luciferase reaction.
Assay [6] deals with Plasmodium falciparum protein kinase 6 (PK6, PF3D7_1337100) (UniProt Q8IDW1). Nature of the assay: PfPK6 kinase inhibitors, biochemical, TCAMS library (AID 1159586). Conditions: recombinant PfPK6, Kinase-Glo ATP depletion luminescence.
Assay [7] addresses Protein kinase 7 (PK7), Plasmodium falciparum 3D7 (PF3D7_0213400) (UniProt Q7YTF7). In words: inhibition of Plasmodium PK7 catalytic activity – biochemical, TCAMS antimalarial set, Kinase-Glo luminescence (AID 1159587). Conditions: recombinant PfPK7, Kinase-Glo ATP depletion luminescence.
The target of assay [8] is Calcium-dependent protein kinase 4 (Plasmodium falciparum (isolate 3D7)) (UniProt Q8IBS5). Nature of the assay: PfCDPK4 kinase inhibitors, biochemical, TCAMS library (AID 1159588; cut-off not given, nearly all actives have IC50 up to about 0.91 µM). The settings on record: recombinant PfCDPK4, Kinase-Glo ATP depletion luminescence.
Chain of Calcium-dependent protein kinase 4 (Plasmodium falciparum (isolate 3D7)) (Q8IBS5 whole entry, looked up): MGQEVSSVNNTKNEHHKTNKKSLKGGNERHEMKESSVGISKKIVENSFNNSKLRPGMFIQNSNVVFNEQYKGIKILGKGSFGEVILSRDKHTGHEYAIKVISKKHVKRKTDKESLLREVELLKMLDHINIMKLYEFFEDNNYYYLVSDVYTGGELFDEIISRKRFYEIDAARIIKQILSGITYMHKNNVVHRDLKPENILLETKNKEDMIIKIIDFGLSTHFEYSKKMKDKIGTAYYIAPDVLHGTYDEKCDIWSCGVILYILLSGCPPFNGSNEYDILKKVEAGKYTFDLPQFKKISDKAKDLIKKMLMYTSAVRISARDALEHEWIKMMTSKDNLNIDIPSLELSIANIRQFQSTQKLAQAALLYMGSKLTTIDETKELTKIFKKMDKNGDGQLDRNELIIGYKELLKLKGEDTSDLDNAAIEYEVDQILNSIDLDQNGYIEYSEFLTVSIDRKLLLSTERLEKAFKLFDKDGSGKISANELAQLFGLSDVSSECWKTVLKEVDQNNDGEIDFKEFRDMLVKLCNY

Chain of Plasmodium falciparum protein kinase 6 (PK6, PF3D7_1337100) (Q8IDW1 1-305): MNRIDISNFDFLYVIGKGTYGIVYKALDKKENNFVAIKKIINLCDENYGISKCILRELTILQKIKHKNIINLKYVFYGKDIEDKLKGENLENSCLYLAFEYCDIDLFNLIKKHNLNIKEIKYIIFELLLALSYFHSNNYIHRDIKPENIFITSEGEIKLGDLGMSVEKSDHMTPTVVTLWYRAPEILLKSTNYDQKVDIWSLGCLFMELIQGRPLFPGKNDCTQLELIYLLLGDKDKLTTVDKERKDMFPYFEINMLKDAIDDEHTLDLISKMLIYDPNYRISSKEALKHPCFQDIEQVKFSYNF
Chain of L-lactate dehydrogenase (Plasmodium falciparum (isolate CDC / Honduras)) (Q27743 whole entry, looked up): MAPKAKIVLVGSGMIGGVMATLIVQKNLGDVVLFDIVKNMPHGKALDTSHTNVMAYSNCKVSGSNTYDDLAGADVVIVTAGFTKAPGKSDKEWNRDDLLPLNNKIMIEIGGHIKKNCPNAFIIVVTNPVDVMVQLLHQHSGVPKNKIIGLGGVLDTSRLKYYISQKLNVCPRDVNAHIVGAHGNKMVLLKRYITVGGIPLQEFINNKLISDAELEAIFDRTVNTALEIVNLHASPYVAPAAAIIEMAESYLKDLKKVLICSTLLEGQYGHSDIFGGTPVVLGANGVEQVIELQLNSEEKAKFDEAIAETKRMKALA
Chain of Calcium-dependent protein kinase 1 (Plasmodium falciparum (isolate 3D7)) (P62344 whole entry, looked up): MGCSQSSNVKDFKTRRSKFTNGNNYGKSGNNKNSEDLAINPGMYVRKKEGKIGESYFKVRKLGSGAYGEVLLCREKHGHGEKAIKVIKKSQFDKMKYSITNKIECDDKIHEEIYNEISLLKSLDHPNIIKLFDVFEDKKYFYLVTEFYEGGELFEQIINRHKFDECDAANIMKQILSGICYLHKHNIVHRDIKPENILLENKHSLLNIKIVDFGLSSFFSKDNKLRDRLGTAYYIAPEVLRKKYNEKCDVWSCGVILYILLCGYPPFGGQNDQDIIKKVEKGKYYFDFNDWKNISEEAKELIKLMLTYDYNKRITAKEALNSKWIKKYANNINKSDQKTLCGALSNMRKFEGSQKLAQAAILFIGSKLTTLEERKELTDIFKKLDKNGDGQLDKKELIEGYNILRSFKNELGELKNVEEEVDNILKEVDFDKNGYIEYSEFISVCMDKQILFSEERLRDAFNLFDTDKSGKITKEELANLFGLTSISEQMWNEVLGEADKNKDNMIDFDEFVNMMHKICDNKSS
Chain of Protein kinase 7 (PK7), Plasmodium falciparum 3D7 (PF3D7_0213400) (Q7YTF7 1-343): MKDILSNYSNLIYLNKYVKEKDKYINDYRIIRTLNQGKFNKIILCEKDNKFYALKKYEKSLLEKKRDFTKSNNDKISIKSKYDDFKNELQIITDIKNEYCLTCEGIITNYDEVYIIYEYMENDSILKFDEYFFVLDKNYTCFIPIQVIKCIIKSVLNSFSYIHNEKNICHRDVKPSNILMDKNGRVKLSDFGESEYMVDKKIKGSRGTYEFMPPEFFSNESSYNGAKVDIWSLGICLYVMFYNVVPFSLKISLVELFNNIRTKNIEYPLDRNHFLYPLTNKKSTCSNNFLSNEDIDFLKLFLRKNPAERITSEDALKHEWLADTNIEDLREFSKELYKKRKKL

The inhibition is the relative decrease from the control value, in per cent. Take `Cc1cccc2[nH]c(-c3ccc(-c4cccc(NC(=O)c5cnn6cccnc56)c4)cc3)nc12`: the figures for the growth inhibition in assay [1] and in assay [4] were 29% and 91% (active), respectively. The inhibition in assay [2] is 100% (active); in assay [3], -4%. The outcome in assay [5], in assay [6], in assay [7] and in assay [8] was inactive.

Take `COc1cc(NC(=O)N2CCOC(CCN3CCC4(CCc5ccccc54)CC3)(c3ccc(Cl)c(Cl)c3)C2)cc(OC)c1OC` (centres undefined): the figures for the growth inhibition in assay [1] and in assay [4] were 67% (active) and 94% (active), respectively. Also, the inhibition in assay [2] is 17%; in assay [3], -4%. For the same molecule, the outcome in assay [5], in assay [6], in assay [7] and in assay [8] was inactive.

With `O=S(=O)(c1c(Cl)cccc1Cl)N1CCCCC(c2ccc(C(F)(F)F)cc2)=N1`, the values for the growth inhibition in assay [1] and in assay [4] were 98% (active) and 99% (active), respectively. For the same molecule, the inhibition was 11% in assay [2] and -2% in assay [3]. Also, the outcome in assay [5], in assay [6], in assay [7] and in assay [8] was inactive.

With `CC1(C)N=C(N)NC(Nc2ccc(Cl)cc2)=N1`, the growth inhibition in assay [1] was -1%; in assay [4], 97% (active). Besides, the inhibition in assay [2] was 8%; in assay [3], -2%. Moreover, the outcome in assay [5], in assay [6], in assay [7] and in assay [8] was inactive.

With `c1ccc(COc2ccc(Nc3ncnc4ccc(-c5ccc(CN6CCSCC6)o5)cc34)cc2)cc1`, the growth inhibition is 4% in assay [1] and 94% (active) in assay [4]. Further, the inhibition in assay [2] and in assay [3] was 4% throughout. In addition, the result in assay [5], in assay [6], in assay [7] and in assay [8] was inactive.

On to `CC(C)N(CCOc1ccc2c(c1)N(C(=O)Nc1ccc(Cl)c(Cl)c1)CC2)C(C)C`, for which the growth inhibition in assay [1] is 39%; in assay [4], 101% (active). In addition, the inhibition in assay [2] is 15%; in assay [3], 3%. The result in assay [5], in assay [6], in assay [7] and in assay [8] was inactive.

As for `Cc1cc(N2CCCC2)nc(Nc2ccc(NC(=O)c3ccccc3C)cc2)n1`, the growth inhibition in assay [1] is 40%; in assay [4], 100% (active). For the same molecule, the results for the inhibition in assay [2] and in assay [3] were 22% and 2%, respectively. Also, the result in assay [5], in assay [6], in assay [7] and in assay [8] was inactive.

As to `Cc1cccc2[nH]c(-c3ccc(-c4ccc(CN5CCCC(N)C5)cc4)s3)nc12` (centres undefined), the growth inhibition is 100% (active) in assay [1] and 101% (active) in assay [4]. Also, the inhibition in assay [2] was 29%; in assay [3], -9%. The result in assay [5], in assay [6], in assay [7] and in assay [8] was inactive.

As for `CCCNC(=O)CN1CN(c2ccccc2)C2(CCN(C(=O)c3ccc(C(C)(C)C)cc3)CC2)C1=O`, the growth inhibition in assay [1] is 98% (active); in assay [4] it was 99% (active). In addition, the inhibition in assay [2] and in assay [3] was 0% in each case. For the same molecule, the result in assay [5], in assay [6], in assay [7] and in assay [8] was inactive.

For the molecule `Cc1ccc(Sc2ccc(NC(=O)CN3CCN(C(=O)c4ccco4)CC3)cc2)cc1C`, the growth inhibition in assay [1] is 84% (active); in assay [4], 92% (active). Further, the inhibition is 14% in assay [2] and 1% in assay [3]. For the same molecule, the outcome in assay [5], in assay [6], in assay [7] and in assay [8] was inactive.

For `Cc1ccc2nc3c(cc(C(=O)NCc4ccccc4)c(=N)n3CCCn3ccnc3)c(=O)n2c1`, the figures for the growth inhibition in assay [1] and in assay [4] were -1% and 93% (active), respectively. Also, the inhibition is 10% in assay [2] and -3% in assay [3]. The result in assay [5], in assay [6], in assay [7] and in assay [8] was inactive.

With `COc1ccc(-c2ccc3c(-c4ccc(F)cc4)cnc(N)c3c2)cn1`, the growth inhibition in assay [1] was 86% (active); in assay [4], 99% (active). The inhibition was 4% in assay [2] and -5% in assay [3]. The outcome in assay [5], in assay [6], in assay [7] and in assay [8] was inactive.

`O=S(=O)(NCCN1CCCC1)c1ccc(-c2cccc(CNCc3ccc(F)cc3)c2)cc1F`: the growth inhibition was 36% in assay [1] and 97% (active) in assay [4]. In addition, the inhibition in assay [2] is 43%; in assay [3], -1%. Also, the outcome in assay [5], in assay [6], in assay [7] and in assay [8] was inactive.

With `CCc1c[nH]c2c(N3CCCS3(=O)=O)cc(C(=O)N[C@@H](Cc3ccccc3)[C@H](O)CNC(C)(C)CCCC(C)C)cc12`, the growth inhibition was 98% (active) in assay [1] and 96% (active) in assay [4]. Moreover, the inhibition was 13% in assay [2] and -2% in assay [3]. The result in assay [5], in assay [6], in assay [7] and in assay [8] was inactive.

With `Cc1ccc2nc(-c3cc(-c4cccc(CCN5CCOCC5)c4)cnc3N)[nH]c2c1`, the growth inhibition in assay [1] was 99% (active); in assay [4], 101% (active). The inhibition in assay [2] is 50% (active); in assay [3], -5%. The result in assay [5], in assay [6], in assay [7] and in assay [8] was inactive.

In the case of `CCCN(CCC)C(=O)c1cc(C(=O)N[C@@H](Cc2ccccc2)[C@H](O)CNCc2cccc(C(F)(F)F)c2)cc(N2CCCCS2(=O)=O)c1`, the growth inhibition in assay [1] is 74% (active); in assay [4] it was 99% (active). For the same molecule, the inhibition in assay [2] was -5%; in assay [3], 3%. Besides, the result in assay [5], in assay [6], in assay [7] and in assay [8] was inactive.

For `Cc1cccc2c(/C=C/C(=O)NC3CCC(CCN4CCc5ccc(C#N)cc5CC4)CC3)c[nH]c12` (centres undefined), the growth inhibition was 49% in assay [1] and 91% (active) in assay [4]. In addition, the inhibition was 18% in assay [2] and -1% in assay [3]. Moreover, the outcome in assay [5], in assay [6], in assay [7] and in assay [8] was inactive.

Consider `O=C(CCc1ccccc1)N[C@H](Cc1c[nH]c2ccccc12)C(=O)N1CCC(NCc2ccc3c(c2)Cc2ccccc2-3)CC1`, for which the growth inhibition in assay [1] is 8%; in assay [4] it was 92% (active). Besides, the inhibition was 53% (active) in assay [2] and -6% in assay [3]. For the same molecule, the outcome in assay [5], in assay [6], in assay [7] and in assay [8] was inactive.
